About 2,000 (36%) of roughly 5,500 compounds were called active. Inconclusive results (about 18%) are left out. Cut-off read from the data, not from the text of the source: active = normalized growth mostly below about 0.91 (no sharp cut-off); inconclusive = no clear call, values can overlap the other calls; inactive = mostly above about 0.92. This is one part of the list.
Experiment: chemical genetic growth profiling, strain panel (AID 1159580);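 note: tested at 20 µM; growth read once vehicle control cultures reached saturation at 30 °C; 1 = growth at the plate median or of vehicle wells; lower values mean less growth of the strain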
Conditions: growth OD

Measured: normalized growth

CC(CCC(=O)O)[C@H]1CCC2C3CC[C@@H]4CCCC[C@]4(C)C3CC[C@@]21C (some centres undefined)
active: S. cerevisiae deletion strains, locus YNL183C, strain NPR1, stronger effect = lower value 1.11 [resistant]
inactive: S. cerevisiae deletion strains, locus YJR043C, strain POL32, stronger effect = lower value 1.02 | S. cerevisiae deletion strains, locus YJR066W, strain TOR1, stronger effect = lower value 1.06 | S. cerevisiae deletion strains, locus YJR075W, strain HOC1, stronger effect = lower value 0.999 | S. cerevisiae deletion strains, locus YKL009W, strain mrt4, stronger effect = lower value 0.95 | S. cerevisiae deletion strains, locus YKL068W, stronger effect = lower value 0.989 | S. cerevisiae deletion strains, locus YKL085W, strain MDH1 (second series), stronger effect = lower value 0.986 | S. cerevisiae deletion strains, locus YKL085W, strain MDH1, stronger effect = lower value 0.986 | S. cerevisiae deletion strains, locus YKL160W, strain elf1, stronger effect = lower value 1.02 | S. cerevisiae deletion strains, locus YKL190W, strain CNB1, stronger effect = lower value 0.998 | S. cerevisiae deletion strains, locus YKR001C, strain vps1, stronger effect = lower value 0.998 | S. cerevisiae deletion strains, locus YKR026C, strain gcn3, stronger effect = lower value 1.01 | S. cerevisiae deletion strains, locus YKR091W, strain srl3, stronger effect = lower value 1 | S. cerevisiae deletion strains, locus YLL001W, strain dnm1, stronger effect = lower value 1.01 | S. cerevisiae deletion strains, locus YLL026W, stronger effect = lower value 0.988 | S. cerevisiae deletion strains, locus YLL041C, strain sdh2, stronger effect = lower value 1 | S. cerevisiae deletion strains, locus YLR027C, strain aat2, stronger effect = lower value 0.995 | S. cerevisiae deletion strains, locus YLR039C, strain RIC1, stronger effect = lower value 1.05 | S. cerevisiae deletion strains, locus YLR058C, strain SHM2, stronger effect = lower value 0.999 | S. cerevisiae deletion strains, locus YLR102C, strain apc9, stronger effect = lower value 0.984 | S. cerevisiae deletion strains, locus YLR113W, strain HOG1, stronger effect = lower value 0.977 | S. cerevisiae deletion strains, locus YLR221C, strain rsa3, stronger effect = lower value 1.02 | S. cerevisiae deletion strains, locus YLR258W, strain gsy2, stronger effect = lower value 1 | S. cerevisiae deletion strains, locus YLR262C, strain YPT6 (second series), stronger effect = lower value 1.05 | S. cerevisiae deletion strains, locus YLR262C, strain YPT6, stronger effect = lower value 1.1 | S. cerevisiae deletion strains, locus YLR268W, strain sec22, stronger effect = lower value 0.979 | S. cerevisiae deletion strains, locus YLR320W, strain mms22, stronger effect = lower value 1.05 | S. cerevisiae deletion strains, locus YLR330W, strain CHS5, stronger effect = lower value 0.999 | S. cerevisiae deletion strains, locus YLR342W, strain FKS1 (second series), stronger effect = lower value 0.956 | S. cerevisiae deletion strains, locus YLR342W, strain FKS1, stronger effect = lower value 1.04 | S. cerevisiae deletion strains, locus YLR357W, strain rsc2, stronger effect = lower value 0.997 | S. cerevisiae deletion strains, locus YLR370C, strain arc18, stronger effect = lower value 1.01 | S. cerevisiae deletion strains, locus YLR371W, strain rom2, stronger effect = lower value 0.986 | S. cerevisiae deletion strains, locus YLR384C, strain iki3, stronger effect = lower value 1 | S. cerevisiae deletion strains, locus YLR418C, strain cdc73, stronger effect = lower value 0.975 | S. cerevisiae deletion strains, locus YML016C, strain PPZ1, stronger effect = lower value 1 | S. cerevisiae deletion strains, locus YML032C, strain rad52, stronger effect = lower value 0.992 | S. cerevisiae deletion strains, locus YML120C, strain ndi1, stronger effect = lower value 1.01 | S. cerevisiae deletion strains, locus YML124C, strain tub3, stronger effect = lower value 0.988 | S. cerevisiae deletion strains, locus YMR058W, strain fet3, stronger effect = lower value 1.01 | S. cerevisiae deletion strains, locus YMR078C, strain ctf18, stronger effect = lower value 1 | S. cerevisiae deletion strains, locus YMR125W, strain sto1, stronger effect = lower value 1.02 | S. cerevisiae deletion strains, locus YMR129W, stronger effect = lower value 1 | S. cerevisiae deletion strains, locus YMR205C, strain PFK2, stronger effect = lower value 1.03 | S. cerevisiae deletion strains, locus YMR223W, strain ubp8, stronger effect = lower value 0.994 | S. cerevisiae deletion strains, locus YMR231W, strain pep5, stronger effect = lower value 0.998 | S. cerevisiae deletion strains, locus YMR307W, strain GAS1, stronger effect = lower value 0.985 | S. cerevisiae deletion strains, locus YNL067W, strain RPL9B, stronger effect = lower value 1.02 | S. cerevisiae deletion strains, locus YNL071W, strain lat1, stronger effect = lower value 1.01 | S. cerevisiae deletion strains, locus YNL209W, strain ssb2, stronger effect = lower value 1.02 | S. cerevisiae deletion strains, locus YNL233W, strain BNI4, stronger effect = lower value 1.01 | S. cerevisiae deletion strains, locus YNL248C, strain rpa49, stronger effect = lower value 1.01 | S. cerevisiae deletion strains, locus YNL250W, strain rad50, stronger effect = lower value 0.982 | S. cerevisiae deletion strains, locus YNL271C, strain bni1, stronger effect = lower value 0.986 | S. cerevisiae deletion strains, locus YNL298W, strain CLA4, stronger effect = lower value 0.981 | S. cerevisiae deletion strains, locus YNL307C, strain MCK1, stronger effect = lower value 0.987 | S. cerevisiae deletion strains, locus YNL322C, strain KRE1 (second series), stronger effect = lower value 1.01 | S. cerevisiae deletion strains, locus YNL322C, strain KRE1, stronger effect = lower value 0.997 | S. cerevisiae deletion strains, locus YNR049C, strain mso1, stronger effect = lower value 0.998 | S. cerevisiae deletion strains, locus YNR052C, strain pop2, stronger effect = lower value 0.985 | S. cerevisiae deletion strains, locus YOL012C, strain htz1 1.54 | S. cerevisiae deletion strains, locus YOL147C, strain pex11, stronger effect = lower value 0.993 | S. cerevisiae deletion strains, locus YOR001W, strain rrp6, stronger effect = lower value 1.02 | S. cerevisiae deletion strains, locus YOR061W, strain CKA2, stronger effect = lower value 0.99 | S. cerevisiae deletion strains, locus YOR069W, strain VPS5, stronger effect = lower value 0.993 | S. cerevisiae deletion strains, locus YOR070C, strain gyp1, stronger effect = lower value 0.994 | S. cerevisiae deletion strains, locus YOR080W, strain dia2, stronger effect = lower value 0.998 | S. cerevisiae deletion strains, locus YOR083W, strain WHI5, stronger effect = lower value 1.02 | S. cerevisiae deletion strains, locus YOR106W, strain vam3, stronger effect = lower value 1.02 | S. cerevisiae deletion strains, locus YOR136W, strain idh2, stronger effect = lower value 0.986 | S. cerevisiae deletion strains, locus YOR144C, strain elg1, stronger effect = lower value 0.992 | S. cerevisiae deletion strains, locus YOR184W, strain ser1, stronger effect = lower value 0.992 | S. cerevisiae deletion strains, locus YOR231W, strain MKK1, stronger effect = lower value 0.969 | S. cerevisiae deletion strains, locus YOR265W, strain rbl2, stronger effect = lower value 1 | S. cerevisiae deletion strains, locus YOR270C, strain vph1, stronger effect = lower value 1.01 | S. cerevisiae deletion strains, locus YOR290C, strain snf2, stronger effect = lower value 1.01 | S. cerevisiae deletion strains, locus YOR316C, strain cot1, stronger effect = lower value 0.985 | S. cerevisiae deletion strains, locus YPL051W, strain arl3, stronger effect = lower value 1.01 | S. cerevisiae deletion strains, locus YPL055C, strain LGE1, stronger effect = lower value 0.991 | S. cerevisiae deletion strains, locus YPL078C, strain atp4, stronger effect = lower value 1.01 | S. cerevisiae deletion strains, locus YPL106C, strain sse1, stronger effect = lower value 1.03 | S. cerevisiae deletion strains, locus YPL240C, strain hsp82, stronger effect = lower value 0.998 | S. cerevisiae deletion strains, locus YPL256C, strain CLN2, stronger effect = lower value 0.94 | S. cerevisiae deletion strains, locus YPR119W, strain clb2, stronger effect = lower value 0.993 | S. cerevisiae deletion strains, locus YPR141C, strain kar3, stronger effect = lower value 0.986 | S. cerevisiae deletion strains, locus YPR163C, strain tif3, stronger effect = lower value 1.01 | S. cerevisiae deletion strains, locus YPR167C, strain met16, stronger effect = lower value 0.971 | S. cerevisiae deletion strains, strain wtn01, stronger effect = lower value 0.965 | S. cerevisiae strains, strain wild type, stronger effect = lower value 0.995

— PubChem BioAssay AID1159580 (chemical genetic matrix, 2015)
